Values without a mark were called inactive. Records with an inconclusive call do not appear. Calls of active or inactive are those of the source. Unless noted, the call rests on the fitted dose curve.

Assay [1] in a line: Nuclear factor erythroid 2-related factor 2/antioxidant responsive element (Nrf2/ARE) small molecule agonists: qHTS cell viability counter screen in human keratinocytes (AID 1919968; active means well fitted curve in the direction sought with a large enough effect in the repeat runs; an effect the other way counts as inactive or inconclusive; further: nearly all actives have a fitted effect of over 55% in size). The essentials: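 CellTiter-Fluor fluorescence, read 1 h after reagent, gave viability in the same wells as the ARE-luciferase assay. KeratinoSens cells (1,500/well) had 23 h compound exposure at 37 C/5% CO2 following 5 h plating.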
For orientation: Quantitative high-throughput screening tests each substance at several concentrations.

A short description of assay [2]: Nuclear factor erythroid 2-related factor 2/antioxidant responsive element (Nrf2/ARE) small molecule agonists: luciferase reporter gene qHTS assay in human keratinocytes (AID 1919969). Further: nearly all actives have a fitted effect of over 35% in size. Further: potency means the concentration at half of the fitted maximal effect. Background: In a reporter assay the amount or activity of a reporter protein is the signal.
For assay [3], the target named is Gonadotropin-releasing hormone receptor (Homo sapiens) (UniProt P30968). In words: Human gonadotropin-releasing hormone receptor (GnRHR) small molecule agonists, calcium flux assay in GnRHR-HEK293 cells (AID 1920063). Further: nearly all actives have a fitted effect of over 35% in size. The essentials: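 Agonist mode: compounds at 15 concentrations, in triplicate, went onto calcium dye-loaded GnRHR-HEK293 cells. Intracellular calcium was then followed as 480/540 nm fluorescence at 1 s intervals over 3 min.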
(In general: Calcium flux is commonly read through the fluorescence of an indicator in the cells.)

Assay [4] concerns the target KiSS-1 receptor (Homo sapiens) (UniProt Q969F8). In words: Human kisspeptin (KISS1R) small molecule agonists, calcium flux assay in KISS1R-HEK293 cells (AID 1920064; active means well fitted curve in the direction sought with a large enough effect in the repeat runs; an effect the other way counts as inactive or inconclusive). In short, it runs like this:
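Agonist mode: intracellular calcium rise tracked at 1 s intervals over 3 min (480/540 nm) immediately after compound addition to dye-loaded KISS1R-HEK293 stable cells. Each compound tested at 15 concentrations in triplicate.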

Assay [5] can be described thus: G protein-coupled receptor (GPCR) small molecule agonists, calcium flux assay: HEK293 wild type cell line counter screen (AID 1920065). The essentials: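 Calcium flux counter screen: compound added in agonist mode at 15 concentrations in triplicate to dye-loaded parental HEK293 cells. Fluorescence (480/540) read kinetically for 3 min; ATP served as positive control.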

Assay [6] in a line: p53 small molecule agonists, cell-based qHTS assay with human liver microsomes: qHTS cell viability counter screen (AID 1963579). Further: nearly all actives have a fitted effect of over 45% in size. In short, it runs like this: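 Tox21 library compounds, delivered from DMSO stocks, were tested on p53RE-bla cells together with 0.5 mg/mL human liver microsomes and 0.5 mg/mL NADPH (final) over 16 h at 37 C; CellTiter-Glo luminescence served as the cytotoxicity measure.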

A short description of assay [7]: p53 small molecule agonists, cell-based qHTS assay with rat liver microsomes: qHTS cell viability counter screen (AID 1963580). Further: nearly all actives have a fitted effect of over 45% in size. In short, it runs like this: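 Rat liver microsome (0.5 mg/mL final) and NADPH (0.5 mg/mL final) co-incubation with compounds for 16 h at 37 C on HCT-116 p53RE-bla cells; cytotoxicity taken from intracellular ATP luminescence.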
The nature of assay [8]: p53 small molecule agonists, cell-based qHTS assay: qHTS cell viability counter screen (AID 1963581). Further: nearly all actives have a fitted effect of over 45% in size. The essentials: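 Counter screen read by CellTiter-Glo luminescence (ATP content, 30 min at room temperature), run in the same wells as the beta-lactamase reporter read. HCT-116 p53RE-bla cells saw compounds for 16 h at 37 C.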
The target in assay [9] is 5-hydroxytryptamine receptor 2A (Homo sapiens) (UniProt P28223). In words: 5-hydroxytryptamine receptor 2A (HTR2A) small molecule antagonists, cell-based qHTS assay (AID 1963586). Further: nearly all actives have a fitted effect of over 45% in size. In short, it runs like this: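 CHO cells stably expressing human HTR2A were plated for 18 h at 37 C, then loaded with calcium dye for 1 h. Compounds were preincubated 5 min at room temperature before DOI (4 nM solution) was added. Kinetic fluorescence was read for 3 min.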

The target is the same in assay [10]. In words: 5-hydroxytryptamine receptor 2A (HTR2A) small molecule agonists, cell-based qHTS assay (AID 1963587). Further: nearly all actives have a fitted effect of over 30% in size. In short, it runs like this:
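Kinetic calcium-flux fluorescence (2 min, 1 sec intervals) after compound addition in agonist mode. HTR2A-CHO cells were cultured 18 h, then dye-loaded 1 h at 37 C.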

Assay [11] in a line: cAMP Responsive Elements (CRE) small molecule agonists, cell-based qHTS assay (AID 1963590). In short, it runs like this:
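Agonist mode: compound added to CRE-bla HEK 293T cells (2,000/well, 18 h after plating) for 3 h at 37 C/5% CO2. Reporter activity detected via FRET beta-lactamase substrate, 2 h room-temperature loading.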

A short description of assay [12]: cAMP Responsive Elements (CRE) small molecule antagonists, cell-based qHTS assay (AID 1963591; active means well fitted inhibition curve with a large enough effect in the signal ratio in the repeat runs, not every such curve was filed as active; the % refers to the signal ratio). The essentials:
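Antagonist mode: compounds are added alongside the adenylyl cyclase activator NKH477 (0.25 uM final) to CRE-bla HEK293T cells for 3 h. LiveBLAzer FRET substrate, 2 h at room temperature, reports bla expression.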

Assay [13] deals with Beta-2 adrenergic receptor (Homo sapiens) (UniProt P07550). In words: Adrenergic beta2 receptor (ADRB2) small molecule antagonists, cell-based qHTS assay (AID 1963592). Further: series mostly up to about 92 µM; nearly all actives have a fitted effect of over 50% in size. The essentials:
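Assay format: CHO-ADRB2 cells, 18-20hr seeding at 37C/5% CO2, then compound plus 1nM isoproterenol agonist mix for 0.5hr RT. Homogeneous time-resolved fluorescence cAMP detection after 1hr, expressed as 665/615 nm ratio.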

The target of assay [14] is D(2) dopamine receptor (Homo sapiens) (UniProt P14416). In words: Dopamine D2 receptor (DRD2) small molecule agonists, cell-based qHTS assay (AID 1963594). Further: nearly all actives have a fitted effect of over 35% in size. In short, it runs like this:
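cAMP accumulation in DRD2-HEK293 cells measured by HTRF after 1 h detection; compounds added 10 min before NKH477 (200nM […]) forskolin-analogue stimulation, 30 min at room temperature, with Ro20-1724 present at 0.1 mM final.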

Assay [15] shares this target. In words: Dopamine D2 receptor (DRD2) small molecule antagonists, cell-based qHTS assay (AID 1963595; active means well fitted inhibition curve with a large enough effect in the signal ratio in the repeat runs, with a control signal flat; the % refers to the signal ratio). The essentials: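 HEK293 cells stably expressing DRD2 were preincubated with 0.1 mM Ro20-1724, then with compound for 10 min at room temperature. Cells were stimulated with 200 nM NKH477 plus 12 nM quinpirole for 30 min, and cAMP was read by HTRF.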
Assay [16] addresses Muscarinic acetylcholine receptor M1 (Homo sapiens) (UniProt P11229). In words: Cholinergic receptor muscarinic 1 (CHRM1) small molecule agonists, cell-based qHTS assay (AID 1963589). Further: nearly all actives have a fitted effect of over 35% in size. The essentials: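 Agonist-mode calcium-flux screen: compounds at 15 concentrations, three independent runs, were pin-transferred onto dye-loaded human CHRM1-CHO cells. Fluorescence was then recorded kinetically every second over minutes.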

Assay [17] has as its target Beta-2 adrenergic receptor (Homo sapiens) (UniProt P07550). In words: Adrenergic beta2 receptor (ADRB2) small molecule agonists, cell-based qHTS assay (AID 1963593).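 Further: CHO cells stably overexpressing human ADRB2.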 In short, it runs like this: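 CHO cells stably over-expressing ADRB2 were plated overnight at 37C, then dosed with compounds plus a stimulation mix containing 100uM IBMX and 25uM Ro-20-1724 for 0.5hr at room temperature. cAMP was measured by HTRF competition, 1hr.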

Assay [18] deals with Muscarinic acetylcholine receptor M1 (Homo sapiens) (UniProt P11229). In words: Cholinergic receptor muscarinic 1 (CHRM1) small molecule antagonists, cell-based qHTS assay (AID 1963588). Further: nearly all actives have a fitted effect of over 40% in size. In short, it runs like this: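 Compounds were tested at 15 concentrations in three independent runs. Dye-loaded CHRM1-CHO cells were exposed 5 min at room temperature before stimulation by acetylcholine added at 50nM. Intracellular calcium was read kinetically on FDSS for 3 min.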
Chain of Muscarinic acetylcholine receptor M1 (Homo sapiens) (P11229 whole entry, looked up): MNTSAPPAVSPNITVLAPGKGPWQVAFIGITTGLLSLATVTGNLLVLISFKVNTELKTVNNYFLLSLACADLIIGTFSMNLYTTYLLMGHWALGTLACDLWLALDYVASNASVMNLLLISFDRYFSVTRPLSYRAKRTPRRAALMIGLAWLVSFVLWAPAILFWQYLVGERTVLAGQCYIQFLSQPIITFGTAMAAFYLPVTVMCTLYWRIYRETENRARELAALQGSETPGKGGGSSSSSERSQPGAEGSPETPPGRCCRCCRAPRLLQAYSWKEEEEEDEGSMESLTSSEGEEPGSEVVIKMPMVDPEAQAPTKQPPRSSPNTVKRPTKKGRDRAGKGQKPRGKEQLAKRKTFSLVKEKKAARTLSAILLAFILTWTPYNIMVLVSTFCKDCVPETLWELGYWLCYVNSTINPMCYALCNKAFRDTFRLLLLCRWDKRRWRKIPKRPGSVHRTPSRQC

Chain of D(2) dopamine receptor (Homo sapiens) (P14416 whole entry, looked up): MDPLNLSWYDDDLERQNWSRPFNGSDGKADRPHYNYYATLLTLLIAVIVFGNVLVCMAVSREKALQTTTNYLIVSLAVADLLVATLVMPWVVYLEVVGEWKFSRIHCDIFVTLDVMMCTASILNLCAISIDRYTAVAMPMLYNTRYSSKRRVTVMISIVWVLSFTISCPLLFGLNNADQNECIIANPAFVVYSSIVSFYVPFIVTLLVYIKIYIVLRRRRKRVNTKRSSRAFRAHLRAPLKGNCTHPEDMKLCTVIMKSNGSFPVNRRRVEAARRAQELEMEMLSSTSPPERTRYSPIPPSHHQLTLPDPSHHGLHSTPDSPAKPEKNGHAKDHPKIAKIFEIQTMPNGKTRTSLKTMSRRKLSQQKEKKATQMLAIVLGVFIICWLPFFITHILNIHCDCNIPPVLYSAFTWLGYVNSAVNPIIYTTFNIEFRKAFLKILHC
Chain of 5-hydroxytryptamine receptor 2A (Homo sapiens) (P28223 whole entry, looked up): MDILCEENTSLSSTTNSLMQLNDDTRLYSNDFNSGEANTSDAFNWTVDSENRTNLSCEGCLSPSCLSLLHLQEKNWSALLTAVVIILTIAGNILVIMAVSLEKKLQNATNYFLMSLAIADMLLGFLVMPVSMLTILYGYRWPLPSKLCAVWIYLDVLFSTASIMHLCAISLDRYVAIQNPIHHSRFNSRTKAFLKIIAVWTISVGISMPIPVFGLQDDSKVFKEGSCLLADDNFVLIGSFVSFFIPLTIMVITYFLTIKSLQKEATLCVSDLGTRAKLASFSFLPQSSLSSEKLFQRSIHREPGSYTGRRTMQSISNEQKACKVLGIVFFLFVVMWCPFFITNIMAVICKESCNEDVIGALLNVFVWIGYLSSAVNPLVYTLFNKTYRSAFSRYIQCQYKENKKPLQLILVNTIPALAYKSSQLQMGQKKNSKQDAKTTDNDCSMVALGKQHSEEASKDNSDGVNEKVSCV
Chain of KiSS-1 receptor (Homo sapiens) (Q969F8 whole entry, looked up): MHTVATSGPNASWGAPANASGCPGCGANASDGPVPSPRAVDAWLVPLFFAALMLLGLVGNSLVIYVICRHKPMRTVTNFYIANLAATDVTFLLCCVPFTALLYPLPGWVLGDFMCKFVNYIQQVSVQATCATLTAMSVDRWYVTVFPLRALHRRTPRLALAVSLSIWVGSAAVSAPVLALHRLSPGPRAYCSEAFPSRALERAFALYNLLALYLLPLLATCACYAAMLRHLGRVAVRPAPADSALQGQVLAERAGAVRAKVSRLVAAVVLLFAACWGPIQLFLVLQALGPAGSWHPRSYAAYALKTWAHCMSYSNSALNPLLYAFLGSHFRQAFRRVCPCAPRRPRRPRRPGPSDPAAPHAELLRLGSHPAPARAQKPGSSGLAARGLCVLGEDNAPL
Chain of Beta-2 adrenergic receptor (Homo sapiens) (P07550 whole entry, looked up): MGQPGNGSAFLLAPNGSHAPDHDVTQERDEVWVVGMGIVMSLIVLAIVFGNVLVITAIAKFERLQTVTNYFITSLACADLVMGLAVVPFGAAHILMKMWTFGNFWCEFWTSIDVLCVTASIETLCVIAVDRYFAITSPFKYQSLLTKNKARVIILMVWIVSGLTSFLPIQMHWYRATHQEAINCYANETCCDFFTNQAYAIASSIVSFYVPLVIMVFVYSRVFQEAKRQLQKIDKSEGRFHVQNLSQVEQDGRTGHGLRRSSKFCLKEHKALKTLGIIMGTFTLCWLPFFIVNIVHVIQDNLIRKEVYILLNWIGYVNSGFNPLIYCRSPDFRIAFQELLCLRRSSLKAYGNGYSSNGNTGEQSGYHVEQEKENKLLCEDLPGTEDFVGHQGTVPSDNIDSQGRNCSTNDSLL
Chain of Gonadotropin-releasing hormone receptor (Homo sapiens) (P30968 whole entry, looked up): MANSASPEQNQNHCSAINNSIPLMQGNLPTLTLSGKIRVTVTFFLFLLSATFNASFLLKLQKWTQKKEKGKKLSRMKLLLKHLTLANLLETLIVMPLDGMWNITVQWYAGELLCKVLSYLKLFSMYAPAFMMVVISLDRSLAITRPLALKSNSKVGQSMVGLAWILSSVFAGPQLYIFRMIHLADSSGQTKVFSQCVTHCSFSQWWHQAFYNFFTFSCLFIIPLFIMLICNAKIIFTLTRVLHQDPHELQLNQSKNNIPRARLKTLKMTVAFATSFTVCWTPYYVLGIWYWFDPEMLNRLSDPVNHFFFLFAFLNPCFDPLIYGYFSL

Consider `Brc1cc(Br)c(Oc2cc(Br)c(Br)cc2Br)cc1Br`, for which the Potency entry in [1], in [2], in assay [3], in assay [4], in [5] and in assay [6] was “inactive” throughout. The Potency result in assay [7], in assay [8], in [9], in assay [10], in assay [11] and in assay [12] was “inactive” throughout. Besides, the Potency result in assay [13], in assay [14] and in assay [15] was “inactive” each time.

For `CC(C)(CO)[N+](=O)[O-]`, the Potency entry in assay [1], in assay [2], in assay [3], in [4], in assay [5] and in [6] was “inactive” throughout. The Potency entry in [7], in assay [8], in [9], in assay [10], in assay [16] and in assay [12] was “inactive” each time. For the same compound, the Potency result in [13], in assay [17], in assay [14] and in [15] was “inactive” in each case.

Take `OCCOc1cccc(OCCO)c1`: the Potency result in assay [1], in assay [2], in [3], in assay [4], in assay [5] and in [6] was “inactive” in each case. Further, the Potency result in [7], in assay [8], in assay [10], in assay [18], in [16] and in assay [11] was “inactive” each time. The Potency entry in assay [12], in assay [14] and in [15] was “inactive” throughout.

For the compound `Cc1ccc(-c2ncc(Cl)cc2-c2ccc(S(C)(=O)=O)cc2)cn1`, the Potency result in [1], in assay [2], in assay [3], in [4], in assay [5] and in [6] was “inactive” in each case. The Potency result in assay [7], in assay [8], in assay [9], in assay [18], in [16] and in [13] was “inactive” throughout. For the same compound, in assay [14], the Potency entry was “inactive”.

As to `CC(=O)CCC1=C(C)CCCC1(C)C`, the Potency result in assay [1], in [2], in assay [3], in assay [4], in assay [5] and in assay [6] was “inactive” each time. Moreover, the Potency entry in assay [7], in assay [8], in assay [10], in [18], in [16] and in assay [11] was “inactive” in each case. For the same compound, the Potency entry in [12], in [13], in [17], in assay [14] and in assay [15] was “inactive” throughout.

As for `C/C=C1/C(=O)C[C@H]2[C@@H]3CCC4=CC(=O)CC[C@]4(C)[C@H]3CC[C@]12C`, the Potency entry in assay [1], in assay [3], in assay [4], in assay [5], in [6] and in [7] was “inactive” in each case. The Potency entry in assay [8], in assay [9], in assay [10], in assay [16], in assay [14] and in assay [15] was “inactive” each time. In assay [2], the Potency is 68.4 µM (active).

On to `COP(=O)(O)OP(=O)(O)OC`, for which the Potency entry in assay [1], in [3], in assay [4], in [5], in assay [6] and in assay [7] was “inactive” each time. The Potency result in assay [8], in [10], in [18], in assay [16], in [11] and in assay [13] was “inactive” in each case. Further, the Potency entry in assay [15] is “inactive”. In addition, the Potency in [2] is 24.3 µM (active).

Take `CCCCCCOC(=O)CCCCCCCC(=O)OCCCCCC`: the Potency result in assay [1], in assay [2], in assay [3], in assay [4], in assay [5] and in [6] was “inactive” in each case. Moreover, the Potency result in [7], in assay [8], in assay [10], in [18], in [16] and in assay [11] was “inactive” in each case. In addition, the Potency result in assay [12], in assay [13], in [17] and in assay [14] was “inactive” throughout.

These data come from PubChem BioAssay (Tox21).
